# Only a selection was taken, and hits are over-represented in it overall.
# ST2 inh: IL1RL1 inhibition. 78,000 tested, 2.3% active. Q01638. AlphaLISA ST2-Fc/biotin-IL-33 interaction, 1 h. inhibition, % for hits at 17 µM; in the data active = inhibition above about 30%
# Target sequence (Q01638 whole entry, looked up): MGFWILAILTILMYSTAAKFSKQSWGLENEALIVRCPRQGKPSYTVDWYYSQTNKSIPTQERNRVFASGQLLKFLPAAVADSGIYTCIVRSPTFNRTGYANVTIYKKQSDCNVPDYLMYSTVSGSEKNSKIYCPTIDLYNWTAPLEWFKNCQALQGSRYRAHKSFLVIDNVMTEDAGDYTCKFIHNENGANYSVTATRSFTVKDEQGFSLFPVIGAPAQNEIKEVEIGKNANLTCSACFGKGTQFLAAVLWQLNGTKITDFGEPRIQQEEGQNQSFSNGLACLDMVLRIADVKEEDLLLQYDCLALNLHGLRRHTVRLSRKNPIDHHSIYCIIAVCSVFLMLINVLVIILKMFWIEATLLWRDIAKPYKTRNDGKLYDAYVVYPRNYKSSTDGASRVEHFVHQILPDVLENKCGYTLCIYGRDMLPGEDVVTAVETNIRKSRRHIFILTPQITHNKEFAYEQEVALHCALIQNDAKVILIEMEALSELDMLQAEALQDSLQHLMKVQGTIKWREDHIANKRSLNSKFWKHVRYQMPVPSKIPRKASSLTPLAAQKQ
# Numbers stand for hits; 0 = inactive.
SMILES,ST2 inh
COc1ccc(N2CCN(Cc3ccc(Cl)cc3)CC2)cc1,44%
COc1ccc2c(CCN)c[nH]c2c1,0
O=c1ccc(-c2ccc(OC(F)(F)F)cc2)c2n1C[C@@H]1CNC[C@H]2C1,0
COc1ccc(C(=O)N2C[C@@H]3C[C@H](C2)c2ccc(NC(=O)C4CC4)c(=O)n2C3)cc1,0
O=[N+]([O-])c1ccc(N2CCN(Cc3ccc(Br)cc3)CC2)cc1,0
CC(C)c1ccc(CN2CCN(c3ccccc3)CC2)cc1,0
O=[N+]([O-])c1ccc(NCCCN2CCOCC2)c2cccnc12,0
CN(C)Cc1cn(C[C@H]2C[C@@H]3CCN2C[C@@H]3C(=O)N2CCCC2)nn1,0
CN1CCN(Cc2ccc(Cl)c(Cl)c2)CC1,0
C=C[C@H]1CN2CC[C@H]1C[C@@H]2CNC(=S)NCc1ccccc1,0
Cc1nnc(N2CCN(C)CC2)[nH]c1=O,0
CCOc1ccc(CN2CCN(c3ccccc3OC)CC2)cc1,0
COc1ccccc1[C@@H]1CN(C(=O)c2occc2C)[C@@H]2C3CCN(CC3)[C@@H]21,0
CCN(CC)C(=O)c1ccc2c(c1)C1C=CCC1C(C(=O)O)N2 (centres undefined),60%
O=C(O)COCC(=O)N1C[C@@H]2C[C@H](C1)c1ccc(NC(=O)Cc3ccccc3)c(=O)n1C2,0
COc1ccc(OC)c(CN2CCN(C)CC2)c1,0
CCOc1ccc(CN2CCN(c3ccc(OC)cc3)CC2)cc1,34%
COc1ccc(C2NCCc3[nH]cnc32)c(OC)c1 (centres undefined),0
Cn1nc(-c2cccs2)cc1[C@H]1CN2CC[C@H]1C[C@@H]2CNC(=S)Nc1ccccc1,0
CCOc1ccccc1N1CCN(Cc2ccc(OC)cc2)CC1,0
CCOc1ccccc1N1CCN(Cc2cccc(C)c2)CC1,0
COCC(=O)NC[C@H]1C[C@@H]2CCN1C[C@@H]2CN1CCN(c2ncccn2)CC1,0
C#C[C@H]1CN2CC[C@H]1C[C@@H]2CNC(=S)Nc1cccc2ccccc12,0
Cc1cccc(N2CCN(Cc3ccc(N(C)C)cc3)CC2)c1C,54%
Cc1ccccc1N1CCN(Cc2ccc(N(C)C)cc2)CC1,45%
SMILES,ST2 inh
COc1ccc(C2N(c3ccccn3)C(=O)C3CCCN32)cc1 (centres undefined),0
Cc1cc(N(C)C)cc(C)[n+]1OC(=O)N(c1ccccc1)c1ccccc1,0
CCOc1ccccc1CN1CCN(CC)CC1,0
COc1ccc(N2CCN(Cc3cccc(Br)c3)CC2)cc1,44%
CC1CCN(c2cc(Br)c([N+](=O)[O-])cc2F)CC1,45%
CC(=O)c1ccc(N2Cc3ccccc3C2=N)cc1,0
COc1cccc(N2CCN(Cc3ccccc3OC)CC2)c1,0
CCc1nn(C)c(Cl)c1CN1CC[C@@H](c2cccc(OC)c2)[C@H](O)C1,0
O=[N+]([O-])c1cc(F)c(N2CCCCC2)cc1Br,42%
CCCNC(=O)CN1CCCN(Cc2ccccc2)S1(=O)=O,0
O=C(NCCC1=CCCCC1)c1cn(CC2CCCO2)nn1 (centres undefined),0
COc1ccc2c(c1)c(CCN)c(C)n2Cc1ccccc1,38%
Cc1ccccc1-c1ccc2n(c1=O)C[C@H]1C[C@@H]2CN(C2CCN(C)CC2)C1,0
O=[N+]([O-])c1ccc(C(Cl)Cl)o1,64%
Cn1nc(C2CCCCC2)cc1[C@H]1CN2CC[C@H]1C[C@@H]2CNC(=S)Nc1cccc(C#N)c1,0
Cc1cccc(N2CCN(Cc3ccc(F)cc3)CC2)c1C,0
Cc1ccc(S(=O)(=O)Nc2ccc3n(c2=O)C[C@H]2C[C@@H]3CN(c3ncccn3)C2)cc1,0
O=C(c1ccncc1)N1C[C@@H]2C[C@H](C1)c1ccc(-c3ccc4ccccc4c3)c(=O)n1C2,0
Cc1ccc(C)c(Cn2cccc(C(=O)Nc3ccon3)c2=O)c1,0
CCN1CCN(Cc2cc(Br)ccc2OC)CC1,0
Brc1ccc(CN2CCN(c3ccccc3)CC2)cc1,32%
Cc1cccc(-n2c(/C=C3\C(=O)Nc4ccccc43)nc3ccccc3c2=O)c1,0
COc1ccccc1-c1cc([C@H]2CN3CC[C@H]2C[C@@H]3CNC(=O)c2ccc3c(c2)OCO3)n(C)n1,0
CN1C(=O)C(=Cc2cccn2-c2ccc(Cl)cc2)C(=O)N(C)C1=O,0
Cc1ccc(N2CCN(Cc3c(F)cccc3Cl)CC2)cc1,36%
SMILES,ST2 inh
O=C(NC1CC1)[C@H]1CN2CC[C@H]1C[C@@H]2Cn1cc(-c2cccc(O)c2)nn1,0
COc1ccc(CN2CCN(c3ccccc3)CC2)cc1O,0
COc1cc(C)c(CN2CCN(c3ccccc3)CC2)cc1C,31%
Cc1ccccc1N1CCN(Cc2ccccc2)CC1,0
O=C(Nc1ccc2n(c1=O)C[C@@H]1CNC[C@H]2C1)c1cnccn1,0
CCN1CCN(Cc2ccc(OC)c(OC)c2)CC1,0
C=C[C@H]1CN2CC[C@H]1C[C@@H]2CNC(=S)Nc1cccc(C(=O)OC)c1,0
COc1cc(CN2CCN(c3ccccc3C)CC2)ccc1O,0
O=C(O)C1Nc2c(F)cccc2C2C(Cl)C(Sc3ccccc3[N+](=O)[O-])CC12 (centres undefined),34%
COc1ccc(N2CCN(Cc3ccc(Cl)c(Cl)c3)CC2)cc1,35%
S=C(NC[C@H]1C[C@@H]2CCN1C[C@@H]2CN1CCSCC1)Nc1ccc(-n2cccn2)cc1,0
COc1ccc(Br)cc1C1N(c2ccccn2)C(=O)C2CCCN21 (centres undefined),0
CC(=O)c1ccc(N2CCN(Cc3cccc(Br)c3)CC2)cc1,0
CCN(CC)C[C@H]1CN2CC[C@H]1C[C@@H]2CNC(=S)NCCOC,0
CCOP(=S)(OCC)N1CCOCCOCCOCCOCC1,0
Cc1cccc(CN2CCN(c3ccccc3Cl)CC2)c1,0
O=c1c2ccccc2nc(-c2ccccc2)n1-c1ccccc1,0
Cc1cccc(N2CCN(Cc3ccccc3)CC2)c1C,0
COc1ccc(CCNC2CCC(C)C2)cc1 (centres undefined),50%
CCN1CCN(Cc2cccc(C)c2)CC1,0
COc1ccc(N2CCN(Cc3cccc([N+](=O)[O-])c3)CC2)cc1,0
O=[N+]([O-])c1ccc(N2CCN(Cc3cccc(Br)c3)CC2)cc1,32%
COc1cc(CN2CCN(c3ccc(F)cc3)CC2)ccc1O,0
Oc1cccc(CN2CCN(c3ccc(F)cc3)CC2)c1,0
COCCC(=O)N1C[C@@H]2C[C@H](C1)c1ccc(NC(=O)C3CCCCC3)c(=O)n1C2,0
SMILES,ST2 inh
Cn1nc(-c2ccco2)cc1[C@H]1CN2CC[C@H]1C[C@@H]2CNS(=O)(=O)c1cccs1,0
COc1ccc(N2CCN(Cc3cc(Br)ccc3OC)CC2)cc1,41%
S=C(NCc1ccco1)NC[C@H]1C[C@@H]2CCN1C[C@@H]2CN1CCCCC1,0
C=C[C@H]1CN2CC[C@H]1C[C@@H]2CNC(=S)Nc1cc(OC)cc(OC)c1,0
Cc1ccnc(CC(C)N(C)C(=O)c2cn(C)c3ccccc23)c1 (centres undefined),0
N#Cc1c(Cl)c(Cl)nc(N2CCCNCC2)c1Cl,43%
COc1ccc(CN2CCN(c3ccccc3Cl)CC2)c(OC)c1,0
CN(C)c1ccc(N2CCNCC2)c([N+](=O)[O-])c1,0
CCN(CC)C(=O)c1ccc(N2C(=O)C3CC=C(Cl)CC3C2=O)cc1 (centres undefined),0
Cc1ccnc(CC(C)N(C)Cc2ccc(-c3ccn[nH]3)o2)c1 (centres undefined),0
O=c1c(NS(=O)(=O)c2cccs2)ccc2n1C[C@H]1C[C@@H]2CN(S(=O)(=O)c2ccccc2)C1,0
CCOC(=O)C1C2NC(=O)N(c3cc(C)cc(C)c3)C1(C)Oc1c(OC)cccc12 (centres undefined),0

# Compound activity as filed in PubChem.
